Results: PubChem BioAssay (NCI)
The panel holds about 83,000 compounds, 20% with a hit somewhere; the sample as a whole holds those more often.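 Growth was measured after 48 h exposure to one concentration of compound in 96-well plates. Values under 10 count as active.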 Unmarked numbers belong to inactive results. Activity calls are given as the source filed them.

Legend:
Experiment in all cases: NCI-60 one-dose screen, 48 h (100 = growth as untreated, 0 = no growth, -100 = all killed)
HT29 colon = conditions: 10 µM unless noted
SNB-75 CNS = conditions: 10 µM unless noted
SNB-19 CNS = conditions: 10 µM unless noted
U251 CNS = conditions: 10 µM unless noted
PC-3 prostate = conditions: 10 µM unless noted
SK-MEL-5 melanoma = conditions: 10 µM unless noted
UACC-62 melanoma = conditions: 10 µM unless noted
LOX IMVI melanoma = conditions: 10 µM unless noted
SK-MEL-28 melanoma = conditions: 10 µM
SK-MEL-2 melanoma = conditions: 10 µM unless noted
EKVX NSCLC = conditions: 10 µM unless noted
SN12C renal = conditions: 10 µM unless noted
UO-31 renal = conditions: 10 µM unless noted
TK-10 renal = conditions: 10 µM unless noted
ACHN renal = conditions: 10 µM unless noted
CAKI-1 renal = conditions: 10 µM unless noted
A498 renal = conditions: 10 µM unless noted
CCRF-CEM leukemia = conditions: 10 µM unless noted
MOLT-4 leukemia = conditions: 10 µM unless noted
SR leukemia = conditions: 10 µM unless noted

Row | SMILES | growth (HT29 colon) | growth (SNB-75 CNS) | growth (SNB-19 CNS) | growth (U251 CNS) | growth (PC-3 prostate) | growth (SK-MEL-5 melanoma) | growth (UACC-62 melanoma) | growth (LOX IMVI melanoma) | growth (SK-MEL-28 melanoma) | growth (SK-MEL-2 melanoma) | growth (EKVX NSCLC) | growth (SN12C renal) | growth (UO-31 renal) | growth (TK-10 renal) | growth (ACHN renal) | growth (CAKI-1 renal) | growth (A498 renal) | growth (CCRF-CEM leukemia) | growth (MOLT-4 leukemia) | growth (SR leukemia)
1 | O=C1Nc2ccccc2/C1=C/c1ccc[nH]1 | 110% | 105% | 90.3% | 83% | 106% | 58.7% | 97.7% | 98.8% | 114% | 103% | 32.8% | 92.7% | 61.9% | 63.5% | 84% | 77.4% | 88.5% | 109% | 101% | 71.7%
2 | C[C@@H](C(=O)NCCCC#Cc1cnc(Nc2ccc(C#N)cc2)nc1NC1CC1)N(C)C(=O)/C=C/CN(C)C | 19.3% | 80.5% | 58.9% | 21.4% | 63.2% | 35.9% | 52.2% | 49% | 52.1% | 65.3% | 33.5% | 35.9% | 28.6% | 63% | 14.3% | 60.1% | -5.21% (active) | 13.8% | 7.9% (active) | 9.79% (active)
3 | CN1C(=O)N(C)C2(c3ccccc3)OC(=S)NC12c1ccccc1 (stereo not given) | 89.1% | 87.6% | 98.4% | 98.7% | 92.4% | 104% | 92.5% | 98.7% | 102% | 102% | 90.8% | 107% | 89% | 102% | 95.7% | 84.7% | 105% | 114% | 103% | 105%
4 | CCOC(=O)c1c2c(c(C)n1Cc1ccc(OC)cc1)-c1oncc1CC2 | 89.1% | 72.9% | 81.8% | 86.3% | 99.6% | 98.1% | 110% | 76.6% | 138% | 120% | 94.3% | 175% | 65.3% | 102% | 91.3% | 70.6% | 91.9% | 93.3% | 85.3% | 85.4%
5 | OCCNc1nc(Nc2ccc(C3=NN(c4cc(Cl)cc(Cl)c4)C(c4ccc(C(F)(F)F)cc4)C3)cc2)nc(N2CCOCC2)n1 (stereo not given) | 55.9% | 68.4% | 87.6% | 63.4% | 62.9% | 76% | 69.7% | 44.8% | 81.4% | 116% | 71.4% | 74.8% | 72% | 114% | 56.8% | 71.3% | 82.4% | 51% | 60.2% | 70.5%
6 | CCCCC1COc2cccc3c2N1C=C/C3=C\C(=O)N(C)c1ccccc1 (stereo not given) | 49.7% | 72.1% | 52.3% | 33.9% | 51.2% | 13.4% | 36% | 51.2% | 75% | 71.1% | 45.8% | 64.9% | 59.3% | 108% | 68.9% | 72% | 86.1% | 47.6% | 55.7% | 66.6%
